Tests used:
Test in all cases: log2 ratio of Biotin-Ahx-Ub-VS probe labelling (fragment/DMSO); higher = less target engagement (more negative = stronger competition), active = hit call of the paper (q ≤ 0.05, log2 ratio ≤ -1)
Conditions in all cases: compound concentration: 200 uM; treatment time: 3 h
USP34 = USP34 (UniProt Q70CQ2)
Outline: (§1)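 Fragment (200 µM) or vehicle was incubated for 3 h with triplicate HEK293T lysate samples of 495 µg, which were then treated with Biotin-Ahx-Ub-VS at 0.5 µM final for 1 h. Labelled DUBs were enriched on NeutrAvidin, digested with LysC and trypsin, and analysed by diaPASEF LC-MS/MS. Values are average log2 fragment/vehicle ratios from an unpaired t-test on global-median-normalised Spectronaut label-free quantities, using proteins with ≥2 unique peptides.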

USP36 = biological target: T1, USP36 (UniProt Q9P275)
T1 sequence (whole entry): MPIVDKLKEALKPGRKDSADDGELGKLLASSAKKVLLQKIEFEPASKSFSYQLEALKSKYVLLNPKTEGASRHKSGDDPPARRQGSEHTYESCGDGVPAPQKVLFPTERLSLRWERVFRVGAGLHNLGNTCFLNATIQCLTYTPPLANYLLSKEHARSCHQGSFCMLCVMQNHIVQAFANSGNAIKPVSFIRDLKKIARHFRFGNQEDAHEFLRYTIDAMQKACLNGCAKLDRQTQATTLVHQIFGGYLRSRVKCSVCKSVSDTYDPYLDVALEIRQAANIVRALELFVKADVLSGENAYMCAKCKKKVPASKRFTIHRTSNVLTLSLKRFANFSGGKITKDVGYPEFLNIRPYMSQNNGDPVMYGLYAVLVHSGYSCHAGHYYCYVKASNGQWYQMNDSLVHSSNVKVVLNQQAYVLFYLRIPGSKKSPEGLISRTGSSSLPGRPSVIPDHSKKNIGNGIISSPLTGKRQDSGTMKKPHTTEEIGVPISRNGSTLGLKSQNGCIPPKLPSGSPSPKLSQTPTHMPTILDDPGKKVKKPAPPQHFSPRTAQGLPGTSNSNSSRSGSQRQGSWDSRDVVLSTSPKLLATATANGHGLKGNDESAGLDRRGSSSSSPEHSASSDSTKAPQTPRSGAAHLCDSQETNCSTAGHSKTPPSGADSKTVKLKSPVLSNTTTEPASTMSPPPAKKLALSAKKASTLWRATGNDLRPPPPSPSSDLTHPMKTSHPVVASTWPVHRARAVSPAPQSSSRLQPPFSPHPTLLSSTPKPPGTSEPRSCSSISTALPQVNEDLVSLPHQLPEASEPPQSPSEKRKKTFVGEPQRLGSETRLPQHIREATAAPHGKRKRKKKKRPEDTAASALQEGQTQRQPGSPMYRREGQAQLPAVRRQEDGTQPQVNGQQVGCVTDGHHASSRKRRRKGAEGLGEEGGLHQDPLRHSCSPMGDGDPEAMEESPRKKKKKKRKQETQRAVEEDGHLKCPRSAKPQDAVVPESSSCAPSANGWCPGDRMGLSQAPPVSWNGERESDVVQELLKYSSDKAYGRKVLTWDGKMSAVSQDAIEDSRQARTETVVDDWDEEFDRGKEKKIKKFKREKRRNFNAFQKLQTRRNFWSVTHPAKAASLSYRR
Outline: as §1

USP38 = biological target: T2, USP38 (UniProt Q8NB14)
T2 sequence (whole entry): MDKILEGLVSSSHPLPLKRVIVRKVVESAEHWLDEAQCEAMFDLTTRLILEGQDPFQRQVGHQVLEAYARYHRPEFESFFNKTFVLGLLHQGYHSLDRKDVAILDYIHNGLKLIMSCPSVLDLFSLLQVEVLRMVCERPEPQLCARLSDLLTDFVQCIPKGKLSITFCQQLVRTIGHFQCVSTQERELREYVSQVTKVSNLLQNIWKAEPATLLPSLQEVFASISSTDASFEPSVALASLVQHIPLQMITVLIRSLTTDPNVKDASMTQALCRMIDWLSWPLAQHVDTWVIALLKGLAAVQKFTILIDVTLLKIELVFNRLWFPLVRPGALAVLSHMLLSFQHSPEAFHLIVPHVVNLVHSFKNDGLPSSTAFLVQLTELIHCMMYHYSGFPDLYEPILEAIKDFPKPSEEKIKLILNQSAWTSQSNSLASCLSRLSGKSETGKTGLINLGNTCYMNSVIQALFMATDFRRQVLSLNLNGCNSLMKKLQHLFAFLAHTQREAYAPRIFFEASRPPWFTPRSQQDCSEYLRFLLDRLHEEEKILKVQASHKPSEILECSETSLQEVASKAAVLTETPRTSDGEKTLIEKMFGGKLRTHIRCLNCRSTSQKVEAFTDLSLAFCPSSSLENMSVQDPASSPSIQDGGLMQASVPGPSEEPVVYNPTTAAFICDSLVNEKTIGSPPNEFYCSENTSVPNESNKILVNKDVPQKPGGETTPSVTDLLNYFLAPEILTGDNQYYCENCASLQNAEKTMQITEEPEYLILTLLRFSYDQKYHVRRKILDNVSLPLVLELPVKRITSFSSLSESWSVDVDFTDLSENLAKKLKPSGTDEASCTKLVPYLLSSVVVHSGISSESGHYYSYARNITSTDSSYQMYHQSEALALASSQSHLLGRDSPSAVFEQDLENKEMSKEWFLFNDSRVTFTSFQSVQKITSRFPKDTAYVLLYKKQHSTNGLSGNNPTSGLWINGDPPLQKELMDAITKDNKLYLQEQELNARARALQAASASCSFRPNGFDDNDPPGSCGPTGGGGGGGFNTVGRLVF
Outline: as §1

USP39 = biological target: T3, USP39 (UniProt Q53GS9)
T3 sequence (whole entry): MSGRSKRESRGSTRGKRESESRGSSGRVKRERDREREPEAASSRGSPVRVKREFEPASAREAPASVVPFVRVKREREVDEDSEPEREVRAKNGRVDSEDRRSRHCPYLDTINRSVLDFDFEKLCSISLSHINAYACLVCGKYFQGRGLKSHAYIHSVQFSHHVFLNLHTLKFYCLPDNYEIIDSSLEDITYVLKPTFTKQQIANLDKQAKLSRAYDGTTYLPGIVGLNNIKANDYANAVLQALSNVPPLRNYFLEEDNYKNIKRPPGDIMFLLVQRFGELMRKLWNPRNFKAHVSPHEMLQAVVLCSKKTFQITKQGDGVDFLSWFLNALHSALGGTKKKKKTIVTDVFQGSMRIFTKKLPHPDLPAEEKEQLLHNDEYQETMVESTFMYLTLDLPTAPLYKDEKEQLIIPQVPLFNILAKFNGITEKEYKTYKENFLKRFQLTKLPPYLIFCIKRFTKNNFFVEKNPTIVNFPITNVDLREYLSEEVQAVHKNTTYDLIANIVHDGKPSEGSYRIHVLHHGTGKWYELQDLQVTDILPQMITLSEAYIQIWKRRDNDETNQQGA
Outline: as §1

USP4 = biological target: T4, USP4 (UniProt Q13107)
T4 sequence (whole entry): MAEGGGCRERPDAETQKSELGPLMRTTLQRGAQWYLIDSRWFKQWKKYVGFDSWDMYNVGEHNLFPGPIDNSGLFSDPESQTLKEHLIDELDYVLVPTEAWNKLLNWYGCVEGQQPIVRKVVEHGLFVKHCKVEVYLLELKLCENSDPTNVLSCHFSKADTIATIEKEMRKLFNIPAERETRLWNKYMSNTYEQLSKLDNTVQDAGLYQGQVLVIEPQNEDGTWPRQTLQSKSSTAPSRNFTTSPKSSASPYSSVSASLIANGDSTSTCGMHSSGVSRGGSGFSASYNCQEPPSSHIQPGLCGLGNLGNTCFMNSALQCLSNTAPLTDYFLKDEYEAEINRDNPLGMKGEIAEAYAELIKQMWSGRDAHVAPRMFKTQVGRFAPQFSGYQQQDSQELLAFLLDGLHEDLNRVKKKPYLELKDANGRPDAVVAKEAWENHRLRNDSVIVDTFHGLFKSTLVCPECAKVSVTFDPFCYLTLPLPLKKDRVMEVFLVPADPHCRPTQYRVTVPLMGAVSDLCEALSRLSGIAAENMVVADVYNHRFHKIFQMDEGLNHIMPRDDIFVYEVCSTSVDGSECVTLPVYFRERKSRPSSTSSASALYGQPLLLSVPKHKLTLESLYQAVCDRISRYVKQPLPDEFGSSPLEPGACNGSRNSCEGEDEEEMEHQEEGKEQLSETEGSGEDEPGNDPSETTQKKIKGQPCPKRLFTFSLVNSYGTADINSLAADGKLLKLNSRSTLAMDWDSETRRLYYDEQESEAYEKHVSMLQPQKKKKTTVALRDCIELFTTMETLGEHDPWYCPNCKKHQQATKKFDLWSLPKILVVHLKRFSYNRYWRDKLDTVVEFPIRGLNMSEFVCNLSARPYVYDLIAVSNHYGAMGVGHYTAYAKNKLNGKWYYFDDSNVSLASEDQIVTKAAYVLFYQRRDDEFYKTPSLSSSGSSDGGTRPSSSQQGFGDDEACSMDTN
Outline: as §1

Measured: log2 ratio of Biotin-Ahx-Ub-VS probe labelling

Sequence of USP34 (Q70CQ2 whole entry, the tested form may be a part): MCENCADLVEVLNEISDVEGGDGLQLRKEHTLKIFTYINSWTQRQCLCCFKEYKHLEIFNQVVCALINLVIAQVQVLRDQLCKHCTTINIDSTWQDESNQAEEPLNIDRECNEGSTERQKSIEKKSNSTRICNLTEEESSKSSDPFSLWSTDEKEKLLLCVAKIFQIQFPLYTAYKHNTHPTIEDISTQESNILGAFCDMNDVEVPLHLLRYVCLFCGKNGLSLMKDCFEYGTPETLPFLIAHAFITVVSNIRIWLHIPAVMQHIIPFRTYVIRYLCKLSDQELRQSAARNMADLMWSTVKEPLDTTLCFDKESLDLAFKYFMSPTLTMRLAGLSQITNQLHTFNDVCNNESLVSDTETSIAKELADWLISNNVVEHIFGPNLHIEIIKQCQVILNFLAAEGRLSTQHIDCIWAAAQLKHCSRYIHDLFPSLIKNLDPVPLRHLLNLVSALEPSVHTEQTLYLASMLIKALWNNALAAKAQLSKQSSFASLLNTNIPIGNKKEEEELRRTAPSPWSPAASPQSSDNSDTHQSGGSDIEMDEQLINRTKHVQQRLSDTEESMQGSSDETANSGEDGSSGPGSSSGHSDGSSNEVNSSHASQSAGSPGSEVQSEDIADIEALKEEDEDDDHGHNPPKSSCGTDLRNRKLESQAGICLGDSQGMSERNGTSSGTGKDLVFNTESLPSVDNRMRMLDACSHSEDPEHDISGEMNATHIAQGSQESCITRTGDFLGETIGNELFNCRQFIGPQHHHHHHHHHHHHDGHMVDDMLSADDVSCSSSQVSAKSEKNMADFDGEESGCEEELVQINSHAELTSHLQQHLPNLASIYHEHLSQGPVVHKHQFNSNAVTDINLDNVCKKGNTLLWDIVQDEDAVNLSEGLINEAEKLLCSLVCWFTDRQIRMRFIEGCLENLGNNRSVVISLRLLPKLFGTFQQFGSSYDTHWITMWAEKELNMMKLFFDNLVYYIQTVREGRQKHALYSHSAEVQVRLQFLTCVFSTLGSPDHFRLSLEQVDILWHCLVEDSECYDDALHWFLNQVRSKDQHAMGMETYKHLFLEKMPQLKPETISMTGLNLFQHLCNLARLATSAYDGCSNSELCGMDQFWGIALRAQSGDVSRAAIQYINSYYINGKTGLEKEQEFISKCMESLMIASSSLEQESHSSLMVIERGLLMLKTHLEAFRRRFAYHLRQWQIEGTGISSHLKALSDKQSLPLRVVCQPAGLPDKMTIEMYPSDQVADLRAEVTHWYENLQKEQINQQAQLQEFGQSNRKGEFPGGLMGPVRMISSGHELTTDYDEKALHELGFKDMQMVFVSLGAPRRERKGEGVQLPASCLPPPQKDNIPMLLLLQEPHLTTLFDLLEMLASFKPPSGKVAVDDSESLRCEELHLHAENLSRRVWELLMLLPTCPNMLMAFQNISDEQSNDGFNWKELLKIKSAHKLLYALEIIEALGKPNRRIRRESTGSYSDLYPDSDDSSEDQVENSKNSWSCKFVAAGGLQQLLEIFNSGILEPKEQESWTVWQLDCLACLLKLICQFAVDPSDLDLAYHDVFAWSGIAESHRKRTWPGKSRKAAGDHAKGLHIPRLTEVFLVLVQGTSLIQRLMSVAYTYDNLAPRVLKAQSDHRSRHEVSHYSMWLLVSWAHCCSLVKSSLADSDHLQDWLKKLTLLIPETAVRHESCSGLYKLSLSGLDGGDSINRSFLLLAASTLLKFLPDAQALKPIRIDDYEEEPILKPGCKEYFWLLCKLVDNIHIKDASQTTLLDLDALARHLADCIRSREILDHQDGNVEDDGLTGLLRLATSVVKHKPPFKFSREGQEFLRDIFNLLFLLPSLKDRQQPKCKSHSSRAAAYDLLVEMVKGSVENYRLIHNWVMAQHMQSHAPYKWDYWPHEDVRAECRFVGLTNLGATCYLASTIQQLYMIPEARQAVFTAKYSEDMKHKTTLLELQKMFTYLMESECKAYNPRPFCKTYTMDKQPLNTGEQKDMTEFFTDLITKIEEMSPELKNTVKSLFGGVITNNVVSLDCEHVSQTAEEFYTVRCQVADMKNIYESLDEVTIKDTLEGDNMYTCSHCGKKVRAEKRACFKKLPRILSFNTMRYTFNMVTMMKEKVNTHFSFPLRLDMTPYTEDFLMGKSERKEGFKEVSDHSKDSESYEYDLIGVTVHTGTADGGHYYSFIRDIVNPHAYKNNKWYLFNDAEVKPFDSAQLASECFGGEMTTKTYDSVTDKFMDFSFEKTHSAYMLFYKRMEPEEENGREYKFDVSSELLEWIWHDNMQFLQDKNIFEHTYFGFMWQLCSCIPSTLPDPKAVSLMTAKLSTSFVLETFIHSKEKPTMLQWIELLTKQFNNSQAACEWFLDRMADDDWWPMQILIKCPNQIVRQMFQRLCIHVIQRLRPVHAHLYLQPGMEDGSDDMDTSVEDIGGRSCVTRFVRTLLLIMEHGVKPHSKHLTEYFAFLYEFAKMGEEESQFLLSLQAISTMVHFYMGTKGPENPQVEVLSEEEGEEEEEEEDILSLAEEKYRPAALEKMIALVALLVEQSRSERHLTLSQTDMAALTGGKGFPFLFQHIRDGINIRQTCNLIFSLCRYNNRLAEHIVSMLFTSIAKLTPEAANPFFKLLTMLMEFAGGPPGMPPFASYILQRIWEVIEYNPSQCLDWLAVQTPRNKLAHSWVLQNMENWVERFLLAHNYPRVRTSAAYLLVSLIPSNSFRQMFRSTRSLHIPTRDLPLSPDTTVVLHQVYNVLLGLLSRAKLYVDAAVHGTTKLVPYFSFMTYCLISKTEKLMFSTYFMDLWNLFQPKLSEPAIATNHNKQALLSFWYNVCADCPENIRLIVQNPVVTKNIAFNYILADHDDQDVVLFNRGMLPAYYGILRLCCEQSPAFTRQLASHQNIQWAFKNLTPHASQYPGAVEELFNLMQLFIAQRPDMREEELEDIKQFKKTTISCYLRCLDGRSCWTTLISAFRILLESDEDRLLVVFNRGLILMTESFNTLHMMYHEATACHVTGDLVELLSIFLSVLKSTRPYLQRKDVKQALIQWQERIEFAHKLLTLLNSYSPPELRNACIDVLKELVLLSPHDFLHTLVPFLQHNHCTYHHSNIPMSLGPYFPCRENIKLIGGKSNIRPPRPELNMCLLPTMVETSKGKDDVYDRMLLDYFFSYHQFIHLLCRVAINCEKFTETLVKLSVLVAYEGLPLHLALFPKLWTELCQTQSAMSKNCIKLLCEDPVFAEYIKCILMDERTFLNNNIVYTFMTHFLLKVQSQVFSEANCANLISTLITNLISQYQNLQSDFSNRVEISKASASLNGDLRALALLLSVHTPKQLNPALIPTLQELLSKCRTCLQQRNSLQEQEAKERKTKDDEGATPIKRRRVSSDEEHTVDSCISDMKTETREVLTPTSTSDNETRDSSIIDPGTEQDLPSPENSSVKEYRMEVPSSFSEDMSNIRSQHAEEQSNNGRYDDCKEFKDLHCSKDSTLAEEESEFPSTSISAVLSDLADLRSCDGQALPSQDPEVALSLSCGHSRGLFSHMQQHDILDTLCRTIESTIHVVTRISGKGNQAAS

Cc1ccc(CN(C)C(=O)CCl)o1
inactive: USP34 -0.0329 | USP36 0.0474 | USP38 -0.0916 | USP39 0.287 | USP4 0.0471
